Source: PubChem BioAssay AID434968 (Broad Institute, 2010)
In all, about 2,100 compounds went through this assay and about 1,800 (86%) were called active. So high a share suggests a set chosen from earlier hits. The list is a sample of the results. Unmarked numbers belong to inactive results. How the calls were made is not given here.

experiment: counter-screen: blocks GFP chromophore formation, dose response, counter-screen, biochemical, fluorescence, homogeneous (AID 434968); conditions: cell-free GFP chromophore formation

Compound	EC50
COc1ccc(/C=C2/C(=O)N(c3ccccc3)N=C2C)c(OC)c1	21.7 µM (active)
Cc1ccc(CNC(=O)CCN2C(=O)[C@@H]3Cc4ccccc4CN3C2=O)cc1	> 38 µM
CC(CCn1cccn1)NC(=O)CCc1nnc(CCc2ccccc2)o1 (configuration not stated)	> 38 µM
O=C(Nc1ccccc1)c1nnsc1S(=O)(=O)c1ccc(Cl)cc1	11.7 µM (active)
CCOC(=O)N1CCC(c2cc(=O)n(-c3ccccc3)[nH]2)CC1	7.17 µM (active)
Cc1cc(C)n2nc(CNS(=O)(=O)c3c(F)c(F)c(F)c(F)c3F)nc2n1	10 µM (active)
COc1cccc(/C=N/Nc2cc(C)nc(-c3ccccc3O)n2)c1O	> 38 µM
O=C(CCl)N(Cc1cccc([N+](=O)[O-])c1)c1cccc(Cl)c1	3.06 µM (active)
COc1ccc(-c2csc(Nc3ccc(O)cc3)n2)cc1	> 38 µM
Cc1ccc(N(Cc2cc(=O)[nH]c3ccccc23)C(=O)CCl)cc1	0.148 µM (active)
NC(=O)CC[C@@H]1NC(=O)[C@H](CO)NC(=O)c2cc([N+](=O)[O-])cc(I)c2NCC[C@@H](C(N)=O)NC1=O	22.5 µM (active)
CCCc1[nH]nc2c1C(c1ccc(OC(=O)c3ccco3)cc1)C(C#N)=C(N)O2 (configuration not stated)	25.1 µM (active)
Cc1[nH][nH]c(=O)c1C(c1ccc2c(c1)OCO2)c1c(C)[nH][nH]c1=O	0.426 µM (active)
CSc1nnc(NC(=O)c2nc(S(=O)(=O)Cc3ccc(C)cc3)ncc2Cl)s1	17 µM (active)
CCc1ccc(C2C(C#N)=C(N)Oc3n[nH]c(CC(=O)OC)c32)cc1 (configuration not stated)	36.3 µM (active)
O=C1CC(c2ccccc2)=NN1c1ccc([N+](=O)[O-])cc1	15.8 µM (active)
CN1CCc2nc(SC(C(=O)O)c3ccccc3)c(C#N)c(-c3cccs3)c2C1 (configuration not stated)	31.1 µM (active)
Cc1nc2ccccc2nc1N/N=C/c1ccc(O)cc1O	> 38 µM
Cc1ccc(Nc2cc(C)nc3c(C)ccc([N+](=O)[O-])c23)cc1	12 µM (active)
CCN(CC)c1ccc2oc(=O)c(C)nc2c1	13.6 µM (active)
CCCCOC(=O)CNc1nnc(SCC(=O)OCC)[nH]c1=O	11.3 µM (active)
Cc1c(-c2nn(C)c(=O)c3ccccc23)oc2ccc(F)cc2c1=O	6.81 µM (active)
Cc1cccc(CS(=O)(=O)c2ncc(Cl)c(C(=O)Nc3ccc(F)cc3)n2)c1	2.65 µM (active)
CC(=O)C12CC(C)=C(C)CC1CC1C3CCC4=CC(=O)CCC4(C)C3CCC12C (configuration not stated)	> 38 µM
CC(C)OC(=O)CN1C(=O)C(=O)c2ccccc21	22.5 µM (active)
CCCCCCCCc1c(O)nc(-n2[nH]c(C)c(CCO)c2=O)[nH]c1=O	> 38 µM

Compound	EC50
COc1ccc(C(CCN(Cc2ccc(OC)c(OC)c2)C(=O)CCl)c2ccccc2)cc1 (configuration not stated)	0.326 µM (active)
COc1ccccc1-n1nnnc1S(=O)(=O)Cc1ccc(Cl)cc1	27.2 µM (active)
Cc1nn(Cc2ccccc2)c2c1C(c1ccccc1)C(C#N)=C(N)O2 (configuration not stated)	15.2 µM (active)
O=C(Oc1ccc(Br)cc1C(=S)N1CCOCC1)c1cccc([N+](=O)[O-])c1	> 38 µM
COc1ccc2c(c1)C(=C(C#N)C#N)C(=O)N2CCc1ccccc1	> 38 µM
Cc1ccc(NC(=O)c2cnc(SCC(=O)NCC3CCCO3)n(C)c2=O)cc1 (configuration not stated)	> 38 µM
CCCCCCCCCCOC(=O)Cn1c(COc2cccc(OC)c2)[n+](C)c2ccccc21	10.4 µM (active)
O=C(Nc1ccccc1Cl)/C(Cl)=C(\Cl)S(=O)c1ccccc1 (configuration not stated)	1.31 µM (active)
O=C(O)CSc1c2c(nc3cc(C(=O)Nc4cccc(C(F)(F)F)c4)ccc13)CCCC2	15.6 µM (active)
O=C(CCCN1C(=O)/C(=C/c2ccccc2)SC1=S)Nc1ccc(O)cc1	> 38 µM
CN(c1ccccc1)c1ccc([N+](=O)[O-])c2nonc12	20.3 µM (active)
NC1=NN(c2cccc(C(=O)O)c2)C(=O)C1	31.6 µM (active)
COC(=O)CC1=NN(c2nc(C)cc(C)n2)C(=O)C1	> 38 µM
O=C(Cc1cc(=O)[nH][nH]1)N/N=C/c1ccccc1[N+](=O)[O-]	10.3 µM (active)
Cc1ccc(SCC2=NNC(=O)C2)cc1	6.33 µM (active)
Oc1ccc(N=Cc2sc3ccccc3c2Cl)cc1	> 38 µM
Cc1ccsc1/C=N/NC(=O)Cc1cc(=O)[nH][nH]1	6.88 µM (active)
O=S(=O)(Nc1ccc(O)c2ccccc12)c1ccc(OC(F)(F)F)cc1	0.19 µM (active)
O=[N+]([O-])c1c(NCCO)cc(Sc2nc3ccccc3s2)c2nonc12	0.766 µM (active)
CCCCCCCCCCOC(=O)Cn1c(COc2ccc(C)cc2)[n+](C)c2ccccc21	16.1 µM (active)
COc1ccc(-c2nnc(SC(=O)N3c4ccccc4Sc4ccccc43)o2)cc1	0.551 µM (active)
Cc1oc2cc([N+](=O)[O-])c(O)c([N+](=O)[O-])c2c1C(=O)c1ccc(Br)cc1	19.5 µM (active)
CCOC(=O)C1=C(c2ccc(OC)cc2)C(=O)c2ccccc2C1=O	6.35 µM (active)
COc1ccc(C2C(C#N)=C(N)Oc3n[nH]c(C)c32)cc1CN1CCN(c2ccc(F)cc2)CC1 (configuration not stated)	23 µM (active)
CC1=NNC(=O)C1Cc1c(Cl)cccc1Cl (configuration not stated)	3.71 µM (active)
CCOC(=O)c1c(C)[nH]c2c1-c1ccccc1C(=O)C2=O	2.58 µM (active)

Compound	EC50
N#Cc1c(N)n(CCOC(=O)c2ccc(Cl)cc2)c2nc3ccccc3nc12	2.69 µM (active)
Cc1oc2c(c1C(=O)N1CCOCC1)C(=O)c1ccccc1C2=O	3.63 µM (active)
COc1ccc(C2NC(=S)NC3=C2CCc2ccccc23)cc1OC (configuration not stated)	22.7 µM (active)
Cc1cc(C(=O)CCl)c(C)n1CC1COc2ccccc2O1 (configuration not stated)	37.5 µM (active)
COc1ccc(S(=O)(=O)/N=C2\C=C(NS(=O)(=O)c3ccccc3)C(=O)c3ccccc32)cc1	3.05 µM (active)
COC(=O)c1sc(-c2ccc(C(C)(C)C)cc2)cc1NC(=O)/C=C/C(=O)O	4.26 µM (active)
CCOc1c(Br)cc(/C=C2\C(=O)N(CCC#N)N=C2C)cc1OC	3.7 µM (active)
Cc1cc2[nH]ncc2cc1NC(=S)NC(=O)c1ccccc1	> 38 µM
COc1ccc(-c2[nH]nc3c2C(c2ccncc2)C(C#N)=C(N)O3)cc1 (configuration not stated)	21.3 µM (active)
COc1ccc(C(=O)NC(=S)NNC(=O)CCc2ccccc2)cc1	> 38 µM
O=S(=O)(O)Oc1c[nH]c2ccccc12	0.78 µM (active)
CCOCC(=O)NCc1ccc2c(c1)cc(C)n2C	> 12 µM
CCOc1ccc(C(c2c(C)[nH][nH]c2=O)c2c(C)[nH][nH]c2=O)cc1OCC	0.386 µM (active)
C=CS(=O)c1sc(Cl)c(N2CCOCC2)c1[N+](=O)[O-] (configuration not stated)	24.9 µM (active)
O=C(c1ccc(Cl)cc1)n1cnc2ccccc21	22.1 µM (active)
Cc1[nH]n(C)c(=O)c1C(=O)c1c(-c2c(Cl)cccc2Cl)noc1C	12.1 µM (active)
CCCc1[nH]nc2c1C(c1ccc(Br)s1)C(C#N)=C(N)O2 (configuration not stated)	17.8 µM (active)
CCOC(=O)C(CC)Sc1ncnc2c1nnn2-c1ccc(F)cc1 (configuration not stated)	> 38 µM
CC1=NN(Cc2ccccc2)C(=O)/C1=C/c1ccc(N(C)C)cc1	3.59 µM (active)
Oc1c(Cl)cc(Cl)c(Cl)c1Cc1c(O)c(Cl)cc(Cl)c1Cl	7.06 µM (active)
CC1(N2CCOCC2)CC2(O)C(=[N+]1[O-])CCc1nonc12 (configuration not stated)	24.9 µM (active)
O=c1[nH]c2ccccc2n2c(-c3ccccc3)nnc12	26.2 µM (active)
O=C1NC(c2ccc(-c3ccccc3[N+](=O)[O-])o2)C(C(=O)c2ccc(Cl)cc2)C(O)(C(F)(F)F)N1 (configuration not stated)	25.2 µM (active)
Cc1ccccc1C(CC(=O)c1cccs1)C(C#N)C#N (configuration not stated)	2.18 µM (active)
O=C1/C(=C/c2ccc3c(c2)OCO3)CCC/C1=C\c1ccc2c(c1)OCO2	> 38 µM
